Here are results for 15 molecules from PubChem BioAssay (NCATS).

Structures are written as SMILES. Inconclusive results are not listed. Where a call stands in place of a potency, no number is given. Calls of active or inactive are those of the source. Calls follow the shape of the dose curve; as a rule, active = well fitted cell-killing curve with a large enough effect; inconclusive = small, poorly fitted or top-dose-only effect, or effect the other way; inactive = flat fitted curve, though single readings scatter.
Potency is read from the fitted curve at half-maximal effect.

A short description of this assay: qHTS for Inhibitors of ATXN expression: Validation of Cytotoxic Assay (AID 588349). As to conditions: cytotoxicity counter-screen for ATXN expression inhibitors, cell viability; series mostly up to 57.1 µM. The source says:
Spinocerebellar ataxia type 2 (SCA2) is a multisystem neurodegenerative disease caused by a dominantly-acting mutation leading to expansion of a polyQ domain in the ataxin-2 protein (ATXN2). SCA2 patients develop progressive ataxia and later lose function in other neuronal systems. Prominent parkinsonian signs develop in some patients. Similar to many neurodegenerative disorders, no symptomatic or disease-modifying treatments are known.
The primary objective of project is to identify compounds inhibiting ATXN2 expression and to test them for efficacy in SCA2 mouse models. To this end, in a collaboration between Dr. Daniel Scoles and scientists at NCGC, a cell-based assay adapted to high-throughput screening has been developed to screen the NIH Molecular Libraries Small Molecule Repository (MLSMR). Confirmed qHTS active compounds will be tested for toxicity against the human neuron-like SH-SY5Y cell line. This line is the parental cell type used to generate the transgenic line used in the primary assay, and so should provide an isogenic control to test the inherent toxicity of qHTS actives.
NIH Chemical Genomics Center [NCGC]
NIH Molecular Libraries Probe Centers Network [MLPCN]
Assay Submitter (PI): Stefan Pulst and Daniel Scoles, University of Utah
HEK293 cultured cells will be dosed with titrated compounds and incubated for 72 hr at 37 degrees C. Toxicity will be assessed using the CellTiter Glo kit (Promega), which uses intracellular ATP concentration as a viability marker.
`OCc1ccc(-c2nn(Cc3ccccc3)c3ccccc23)o1`: the Potency result is “inactive”. On to `Cc1ccc(S(=O)(=O)N[C@@H](Cc2ccccc2)C(=O)CCl)cc1`, for which the Potency was 14.1 µM (active). As for `COc1cc2ncnc(Nc3cccc(Cl)c3)c2cc1OC`, the entry is “inactive”; as for `CC(=O)[C@H]1CC[C@H]2[C@@H]3CCC4=CC(=O)CC[C@]4(C)[C@H]3CC[C@]12C`, “inactive”. In the case of `CC(C)NCC(O)c1ccc(NS(C)(=O)=O)cc1` (stereo not given), the Potency entry is “inactive”. With `N[C@@H](Cc1ccc(O)c(O)c1)C(=O)O`, the Potency result was “inactive”.

As to `NC(=O)c1ccc2[nH]ccc2c1`, the Potency entry is “inactive”. For the molecule `O=C(O)C1CCCN(CCC=C(c2ccccc2)c2ccccc2)C1` (stereo not given), the Potency entry is “inactive”. Turning to `Nc1nc(N)c2nc(CNc3ccc(C(=O)NC(CCC(=O)O)C(=O)O)cc3)cnc2n1` (stereo not given), the Potency result is “inactive”. As for `CC1=C(C(=O)O)N2C(=O)[C@@H](NC(=O)C(N)c3ccccc3)[C@H]2SC1` (stereo not given in full), the entry is “inactive”; as for `CC1CC2C3CCC4=CC(=O)C=C[C@]4(C)[C@@]3(F)[C@@H](O)C[C@]2(C)[C@@]1(O)C(=O)CO` (stereo not given in full), “inactive”; as for `NC(=O)c1cccc(N)c1`, “inactive”. Take `CCN1CCCC1CNC(=O)c1cc(S(N)(=O)=O)ccc1OC` (stereo not given): the Potency result was “inactive”. Under `CCN(CC)CCn1c(=O)c(Cc2ccc(OC)cc2)nc2ccccc21` stands “inactive”; under `CCCCS(=N)(=O)CCC(N)C(=O)O` (stereo not given), “inactive”.
